Hits are enriched below; roughly 3.5% of the tested compounds scored in any of these assays.
Anthrax LF prot = Bacillus anthracis LF protease inhibitors, primary screen, biochemical, multiplex microsphere, MLPCN library; Lethal factor (Bacillus anthracis), P15917; multiplex microsphere protease cleavage assay; inhibition, % at 10 µM; AID 588501, 2011; hit rate 0.12% among 360,000; in the data active means inhibition above about 30%; inconclusive means no clear call, values can overlap the other calls; further: plate controls were buffer without enzyme for full effect and enzyme alone for no effect
BoNT F protease = BoNT/F light chain protease inhibitors, primary screen, biochemical, flow cytometry, MLPCN library. Botulinum neurotoxin type F light chain protease (Clostridium botulinum). Multiplex microsphere protease cleavage assay. inhibition, % at 10 µM. hit rate 0.22% among 360,000; in the data active means inhibition above about 35%, passing the limit was not always enough; inconclusive means no clear call, values can overlap the other calls; further: plate controls were buffer without enzyme for full effect and enzyme alone for no effect
Autofluor counter = compound fluorescence in toxin protease inhibitor counterscreen; compound autofluorescence counterscreen, microsphere flow cytometry; stronger effect = higher value; fluorescence intensity (concentration not given with the values); hit rate 3.1% among 360,000; in the data active means fluorescence intensity above about 16000; inconclusive means no clear call, values can overlap the other calls
BoNT A protease = BoNT/A light chain protease inhibitors, primary screen, biochemical, flow cytometry, MLPCN library; Botulinum neurotoxin type A light chain protease (Clostridium botulinum A str. ATCC 3502); hit rate 0.17% among 360,000; AID 588499, 2011; multiplex microsphere protease substrate cleavage; inhibition, % at 10 µM; in the data active means inhibition above about 30%; inconclusive means no clear call, values can overlap the other calls; further: plate controls were buffer without enzyme for full effect and enzyme alone for no effect
BoNTA LC inh 1 = BoNT/A light chain protease inhibitors, confirmation, biochemical, flow cytometry, cherry pick 1; shares compounds with BoNT F protease; multiplex microsphere protease assay; inhibition, % at 10 µM; hit rate 3% among 720; in the data active means inhibition above about 32%
BoNT-F LC CP1 = BoNT/F light chain protease inhibitors, confirmation, biochemical, flow cytometry, cherry pick 1; shares compounds with BoNT F protease; multiplex microsphere protease cleavage assay; inhibition, % at 10 µM; 720 tested, under 10 active; AID 602140, 2011
LF protease CP1 = Bacillus anthracis LF protease inhibitors, confirmation, biochemical, multiplex microsphere, cherry pick 1. multiplex microsphere protease cleavage assay. shares compounds with BoNT F protease. inhibition, % at 10 µM. 720 tested, under 10 active
Starred values were filed as active, the others as inactive; ? = inconclusive; nt = no result given. Unless noted, how the calls were made is not given here.

SMILES	Anthrax LF prot	BoNT F protease	Autofluor counter	BoNT A protease	BoNTA LC inh 1	BoNT-F LC CP1	LF protease CP1
COc1ccc(/C=C/C(=O)c2ccc(Cl)s2)cc1O	-5.0	-2.0	9061	0.8	nt	nt	nt
CCc1ccc(-c2cc(C(F)(F)F)n3nc(C(=O)Nc4c(C)nn(Cc5ccccc5Cl)c4C)cc3n2)s1	29.2	17.0	21126*	?	5.0	2.6	4.0
Cc1ccc(C)c(NC(=O)CSc2nnc(C)c(=O)n2N)c1	-0.7	2.2	2733	-1.1	nt	nt	nt
COC(=O)c1c(C)oc2ccc(OC(=O)N3CCOCC3)cc12	-3.3	12.4	4590	-0.3	nt	nt	nt
Cc1[nH]c2ccc(Br)cc2c(=O)c1CN1CCCCC1	-26.0	51.6*	8167	?	-1.5	-5.7	-1.7
FC(F)(F)c1ccc(CNCCc2ccc3c(c2)OCO3)cc1	2.5	71.4*	3048	4.9	1.0	-5.7	0.8
Cc1ccc(C)c(OC(=O)C2CSC3(C)CCC(=O)N23)c1C (stereo not drawn)	0.7	0.7	6224	0.3	nt	nt	nt
COCCNC(=O)C(c1ccc(O)cc1)N(Cc1cccs1)C(=O)CCC(=O)Nc1ccccn1 (stereo not drawn)	0.1	-12.5	4144	-3.3	nt	nt	nt
CC(C)NC(=S)N1CCN(Cc2ccc3c(c2)OCO3)CC1	-5.3	-6.9	4330	-0.6	nt	nt	nt
CCCNC(=O)C(=O)N/N=C/c1cccs1	2.9	2.8	10484	0.9	nt	nt	nt
O=C(NCc1ccccc1Cl)c1cc(=O)[nH]c2ccccc12	15.1	4.2	4380	3.1	nt	nt	nt
CC1CC(C)(C)CC2(C1)NC(=O)N(CC(=O)N(Cc1ccccc1)c1ccccc1)C2=O (stereo not drawn)	-1.6	-3.2	5671	2.1	nt	nt	nt
Nc1c(C(=O)Nc2nccs2)sc2nc(-c3cccs3)cc(C(F)(F)F)c12	5.7	82.0*	5256	9.0	9.6	10.0	3.5
CC/C(=N\NC(=O)c1nnn(-c2nonc2N)c1CN(C)c1ccccc1)c1ccccc1	-1.3	5.9	5260	1.9	nt	nt	nt
CCCNc1cc(C)oc(=O)c1C(=O)CC	0.1	0.4	2173	0.1	nt	nt	nt
COc1cc(OC)cc(-c2ncc3ccccn23)c1	6.2	-6.9	4252	4.5	1.6	-10.2	1.2
CCc1ccc(NCCC(=O)c2ccc(Cl)cc2)cc1	-5.2	-8.2	7029	-0.6	nt	nt	nt
COc1ccc(-c2ncc3ccccn23)cc1	12.9	1.2	4513	8.8	1.5	1.3	5.8
Cc1ccc(OCCNC(=O)c2ccccc2O)cc1	12.3	35.7*	4460	-0.8	-1.0	-10.6	-2.7
CN(CCOc1ccc(Cl)cc1)C(=O)c1cc([N+](=O)[O-])ccc1N1CCOCC1	-0.7	0.0	6411	-3.0	nt	nt	nt
O=C1c2ccccc2C(=O)N1CCn1ccnc1	14.2	40.7*	3914	0.5	-0.5	0.5	1.1
C=CCn1c(N2CCCC2)nc2c1c(=O)n(C)c(=O)n2C	44.2*	15.9	3562	-0.3	1.0	-1.7	4.4
C=C(C)C1CC=C(C)/C(=N\NC(=O)CCC(=O)Nc2ccc(C)c(C)c2)C1 (stereo not drawn)	0.7	-17.9	4330	-2.2	nt	nt	nt
Cc1nc2ccc(NC(=O)COc3cccc(F)c3)cc2s1	-3.1	38.4*	4736	5.1	2.1	-0.7	0.2
C=CCn1c(SCC(=O)NC2CC2)nnc1-c1cccs1	1.8	-7.2	5315	1.1	nt	nt	nt
SMILES	Anthrax LF prot	BoNT F protease	Autofluor counter	BoNT A protease	BoNTA LC inh 1	BoNT-F LC CP1	LF protease CP1
Cc1cccc2cc(C(c3nnnn3C(C)(C)C)N3CCN(C(=O)c4ccco4)CC3)c(=O)[nH]c12 (stereo not drawn)	-2.7	-1.8	5518	1.7	nt	nt	nt
CCOC(=O)Cc1c[nH]c2ccc([N+](=O)[O-])cc12	0.4	-3.1	2850	-0.4	nt	nt	nt
Cc1ccc(OCc2cc(C(=O)N3CCN(c4ccccc4)CC3)no2)cc1C	-2.3	-4.1	6415	-2.2	nt	nt	nt
Cc1cc(OC(C)C(=O)Nc2ccncc2)ccc1Cl (stereo not drawn)	5.4	4.1	3996	-4.8	nt	nt	nt
CN(CC(=O)Nc1ccc(F)cc1)C(=O)COC(=O)Cc1cccs1	-1.2	40.0*	?	3.9	1.2	-1.3	-2.4
O=C(Nc1ccccc1C(=O)O)C1=NN=CC1	4.6	-11.7	3912	0.8	nt	nt	nt
Brc1ccc(-c2ncc3ccccn23)cc1	9.0	-1.6	3322	1.7	0.2	-3.9	-1.5
CCCCCOc1ccc(C(=O)NC(C(=O)O)C(C)C)cc1 (stereo not drawn)	4.3	38.8*	6207	?	0.1	-1.9	-1.7
Cc1nc2nc(CSc3ccc(Cl)cc3)cc(=O)n2[nH]1	-3.5	79.4*	11830	-0.6	-0.6	3.7	0.0
COc1ccc(C2CC(c3ccc(F)cc3)n3nc(NC(=O)c4ccco4)nc3N2)cc1 (stereo not drawn)	-8.6	-4.0	6286	-1.1	-2.1	-11.6	-5.3
Cn1c(=O)c(/C=C/c2ccccc2)nc2ccccc21	15.9	2.9	2731	48.8*	39.9*	7.2	20.6
Cn1c(/C=C/c2ccccc2)nc2ccccc21	-1.8	3.4	4364	-0.4	nt	nt	nt
Cc1ccc(NS(=O)(=O)c2ccc(C)c(NC(=O)c3ccc(S(=O)(=O)N4CCCCCC4)cc3)c2)c(C)c1	-8.4	-1.2	3504	0.1	nt	nt	nt
CCc1ccc(-c2cc(C(F)(F)F)n3nc(C(=O)Nc4c(C)nn(Cc5ccccc5C)c4C)cc3n2)s1	30.5*	18.9	19939*	29.2	3.2	-4.3	3.5
CCOc1ccc(S(=O)(=O)N(CC)CC(=O)NC2CC2)cc1	0.5	2.5	4772	-0.7	nt	nt	nt
CCCCc1ccc(C(=O)NC(C(=O)O)C(C)C)cc1 (stereo not drawn)	-23.7	40.1*	8775	31.2*	-1.0	1.4	-3.0
C[C@H]1CNC(=O)c2c(C(=O)N3CCN(C(=O)OC(C)(C)C)CC3)ncn21	-3.6	-10.5	5048	-0.5	nt	nt	nt
Nc1ncnc(Nc2cc(C(F)(F)F)cc(C(F)(F)F)c2)n1	-7.1	-13.9	7092	-1.1	nt	nt	nt
CC(C)CCn1c(-c2nonc2N)nc2ccccc21	-7.2	32.3	3532	1.1	-0.6	-3.5	-2.5
CS(=O)(=O)N1N=C(c2ccccc2)CC1c1ccc2c(c1)OCO2 (stereo not drawn)	9.9	-19.5	19512*	70.4*	49.5*	nt	-26.0
Cc1ccc(-c2ccc(S(=O)(=O)N3CCCC3)cc2)cc1	-1.6	2.8	4074	-0.1	nt	nt	nt
CCc1ccc(-c2cnc3nc[nH]c(=O)c3n2)cc1	-0.4	?	4077	-3.1	nt	nt	nt
CCc1ccc(-c2cc(C(F)(F)F)n3nc(C(=O)Nc4cnn(Cc5ccccc5C)c4)cc3n2)s1	1.8	10.0	10727	4.4	1.6	0.5	-4.3
COc1ccccc1NC(=O)c1sc2nc(Cc3ccccc3)cc(C(F)(F)F)c2c1N	15.5	11.7	7395	30.2*	6.4	-1.5	2.4
COc1cc(-c2ncc3ccccn23)cc(OC)c1OC	1.7	-2.7	3354	0.2	0.7	-14.4	-7.5
CC(=O)NCCc1c[nH]c2ccc(OCc3ccccc3)cc12	3.8	?	3336	2.6	nt	nt	nt
